# Test results published in PubChem BioAssay.
# “And” between values parts separate entries of the source, which are not always exact repeats. Equal values may be shown once. The source made the active and inactive calls. Unless noted, no stated cut-off is given here; in the data, active means inhibition above about 80%; inactive means the rest.
# Tests used:
# [1] = viability loss with induced miR-34 in A549 – imaging, A549 dox-inducible miR-34, nuclei and caspase counts, primary screen (AID 1347080;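 active means compounds whose cell count with miR-34 switched on is under 0.7 times the count with it off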); conditions: A549 miR-34 inducible, Hoechst nuclei count, 48 h
# [2] = MELAS cybrid and Rieske KO viability enhancers – cell-based, MELAS cybrids, Rieske KO mouse fibroblasts, CellTiter-Glo, primary screen (AID 1508586;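 active means mean z-score across replicates of 1.96 or higher in either the MELAS or the Rieske mutant cell line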;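 further: z relative to plate mean and SD of compound and empty wells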); conditions: low glucose
# [3] = growth inhibition, single agent or in combination, cell-based, chromothripsis tumors, cisplatin or BGB combos (AID 1671449); conditions: LFS_MB_P medulloblastoma cells;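 further: cells exposed for 96 hours; 0% = vehicle DMSO and 100% = killing by high DMSO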
# [4] = growth inhibition, single agent and combos, cell-based, chromothripsis tumors, cisplatin or BGB combos (AID 1671450); conditions: HDN33 neuroblastoma cells, stronger effect = higher value;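 further: cells exposed to compound for four days; 0% = vehicle DMSO and 100% = cell killing by high DMSO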
# [5] = growth inhibition, single agents and combos, ICB984, cell-based, cisplatin or BGB combos, synergistic combos for chromothripsis tumors (AID 1671451; call rule not given here;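 further: cells exposed for 96 hours before readout; 0% = vehicle DMSO and 100% = killing by high DMSO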); conditions: ICB984 medulloblastoma cells, drug combinations, stronger effect = higher value
# [6] = growth inhibition, single agents and combos, LFS_MB_1R, cell-based, cisplatin or BGB combos, synergistic combos for chromothripsis tumors (AID 1671452); conditions: LFS_MB_1R medulloblastoma cells, stronger effect = higher value;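 further: cells exposed for 96 hours before readout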
# [7] = growth inhibition, single agents and combos, HTB85, cell-based, BGB or cisplatin IC20 combos, synergistic combos for chromothripsis tumors (AID 1671453); conditions: HTB85 osteosarcoma cells, drug combinations, stronger effect = higher value;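 further: cells exposed for 96 hours before readout; 0% = vehicle DMSO and 100% = high DMSO killing control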
# [8] = growth inhibition, single agents and combos, CRL2098, cell-based, BGB or cisplatin IC20 combos, synergistic combos for chromothripsis tumors (AID 1671454); conditions: CRL2098 osteosarcoma cells, drug combinations, stronger effect = higher value;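 further: cells exposed for 96 h before readout; 0% = vehicle DMSO and 100% = killing by high DMSO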
# [9] = growth inhibition, single agents and combos, HD-MB03, cell-based, BGB or cisplatin IC20 combos, synergistic combos for chromothripsis tumors (AID 1671455; in the data active means inhibition above about 83%;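 further: 0% = vehicle DMSO and 100% = high DMSO as cytotoxic control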); conditions: HD-MB03 medulloblastoma cells, stronger effect = higher value
# [10] = growth inhibition, single agents and combos, UWB1.289, cell-based, BGB or cisplatin combos, synergistic combos for chromothripsis tumors (AID 1671456); conditions: UWB1.289 ovarian carcinoma cells, stronger effect = higher value;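 further: cells exposed to compound for four days; 0% = vehicle DMSO and 100% = killing by high DMSO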
# [11] = growth inhibition, single agents and combos, LFS_MB_2R, cell-based, cisplatin combos, synergistic combos for chromothripsis tumors (AID 1671457); conditions: LFS_MB_2R medulloblastoma cells, stronger effect = higher value;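 further: cells exposed to compound for four days before readout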
# [12] = growth inhibition, MDA-MB-436, cell-based, BGB or cisplatin combos, synergistic combos for chromothripsis tumors (AID 1671458; call rule not given here;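 further: cells exposed for 96 hours; 0% = vehicle DMSO and 100% = killing by high DMSO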); conditions: MDA-MB-436 breast carcinoma growth inhibition, drug combinations, stronger effect = higher value
# [13] = UWB1.289_BRCA1 ovarian cancer growth, cell-based, BGB or cisplatin combinations (AID 1671459); conditions: UWB1.289 BRCA1 ovarian carcinoma, drug combinations, stronger effect = higher value
# [14] = drug combination toxicity in non-malignant astrocytes – cell-based, BGB or cisplatin IC20 combos, cytotoxicity control for chromothriptic childhood tumor combination screen (AID 1671460); conditions: Human astrocytes, viability inhibition, drug combinations, at 0.5 µM, stronger effect = higher value;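 further: cells exposed to compounds for 96 hours before viability readout; 0% = vehicle and 100% = killing control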
# [15] = BT084 cell growth, single and combined drugs, ICGC_MB145, cisplatin and BGB IC40 combos (AID 1671461); conditions: BT084 medulloblastoma cells, drug combinations, stronger effect = higher value;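 further: cells exposed to drugs for 96 hours; 0% = vehicle DMSO and 100% = high DMSO full killing control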
# [16] = RCMB18 cell growth, single agent and combined, cisplatin and BGB IC40 combos (AID 1671462); conditions: RCMB18 medulloblastoma cells, stronger effect = higher value;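 further: cells exposed to compound for four days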
# [17] = CRL1545 cell growth, single agent and combined, cisplatin and BGB IC20 combos (AID 1671464); conditions: CRL1545 osteosarcoma cells, stronger effect = higher value;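 further: cells exposed to compound for 96 hours before readout; 0% = vehicle DMSO and 100% = high DMSO killing control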
# [18] = stronger effect = lower value, cell number ratio, induced over uninduced
# [19] = measured here: relative caspase fold change +Dox/-Dox
# [20] = measured here: total cells with miR-34 induction, stronger effect = lower value
# [21] = measured here: total cells without miR-34 induction
# [22] = MELAS cybrid survival, CellTiter-Glo 48 h, stronger effect = higher value
# [23] = Rieske KO mouse fibroblast survival, CellTiter-Glo 72 h
# [24] = at 0.5 µM, stronger effect = higher value
# [25] = measured here: combination with BGB IC20, at 0.005 µM
# [26] = measured here: combination with BGB IC40, at 0.005 µM
# [27] = measured here: combination with BGB IC40, at 0.05 µM
# [28] = measured here: combination with cisplatin, at 0.5 µM, stronger effect = higher value
# [29] = measured here: combination with cisplatin, at 5 µM, stronger effect = higher value
# [30] = measured here: with BGB IC20 combination, at 0.5 µM
# [31] = measured here: with cisplatin IC20 combination, at 0.5 µM
# [32] = measured here: 5 uM single agent, at 5 µM
# [33] = measured here: combination with cisplatin, at 0.5 µM
# [34] = measured here: combination with cisplatin, at 5 µM
smiles,measurement,setting,value
O=c1ccn(C2OC(CO)C(O)C2O)c(=O)[nH]1 (centres undefined),fold change,[1]; [18],0.86 (inactive)
same,fold change,[1]; [19],0.784
same,cell count,[1]; [20],8240
same,cell count,[1]; [21],9580
same,z-score,[2]; [22],-0.15 (inactive)
same,z-score,[2]; [23],0.496
same,inhibition,[3]; [24],-8.26% (inactive) and 22% (inactive)
same,inhibition,[3]; [25],10.5% and -21.6%
same,inhibition,[3]; [26],8.95% and -30.9%
same,inhibition,[3]; [27],17.3% and -34.8%
same,inhibition,[3]; [28],37.5% and 6.75%
same,inhibition,[3]; [29],-10.3% and -15.6%
same,inhibition,"[4]; BGB combo, at 5 µM",17.7% and -13.8%
same,inhibition,[4]; at 0.5 µM,23.7% (inactive) and 2.11% (inactive)
same,inhibition,"[4]; cisplatin combo, at 5 µM",22% and -0.337%
same,inhibition,[4]; [30],17.2% and -17.5%
same,inhibition,[4]; [31],35.5% and -0.199%
same,inhibition,"[4]; single agent, at 5 µM",18.6% and -37.8%
same,inhibition,"[5]; BGB IC20 combo, at 0.005 µM",12.4% and 14.9%
same,inhibition,"[5]; BGB IC40 combo, at 0.005 µM",6.25% and -39.4%
same,inhibition,"[5]; BGB IC40 combo, at 0.05 µM",-7.22% and -39.4%
same,inhibition,[5]; at 0.5 µM,-8.08% (inactive) and -24.1% (inactive)
same,inhibition,"[5]; cisplatin combo, at 0.05 µM",-11.1% and -43.3%
same,inhibition,"[5]; cisplatin combo, at 0.5 µM",4.25% and -24.8%
same,inhibition,"[5]; cisplatin combo, at 5 µM",-7.38% and -52.9%
same,inhibition,[5]; [32],7.59% and -39.4%
same,inhibition,[6]; at 0.5 µM,-5.2% (inactive) and -14.4% (inactive)
same,inhibition,[6]; [27],-12.7% and -13.9%
same,inhibition,[6]; [33],-10% and 2.17%
same,inhibition,[6]; [34],-46% and -44.9%
same,inhibition,[7]; at 0.5 µM,10.7% (inactive) and -20.8% (inactive)
same,inhibition,"[7]; measured here: with BGB IC20, at 0.5 µM",10.2% and -46.4%
same,inhibition,"[7]; measured here: with BGB IC20, at 5 µM",15% and -44.4%
same,inhibition,"[7]; measured here: with cisplatin IC20, at 0.5 µM",7.75% and -5.03%
same,inhibition,"[7]; measured here: with cisplatin IC20, at 5 µM",1.8% and -45.1%
same,inhibition,"[7]; single agent, at 5 µM",13% and -28.4%
same,inhibition,[8]; at 0.5 µM,9.28% (inactive) and -75.8% (inactive)
same,inhibition,"[8]; measured here: combination with BGB at IC20, at 0.5 µM",0.692% and -94%
same,inhibition,"[8]; measured here: combination with cisplatin at IC20, at 0.5 µM",13.9% and -68.3%
same,inhibition,[9]; at 0.5 µM,6.18% (inactive) and -13.5% (inactive)
same,inhibition,"[9]; measured here: combo with BGB at IC20, at 0.5 µM",2.23% and -12.6%
same,inhibition,"[9]; measured here: combo with cisplatin at IC20, at 0.5 µM",13.4% and -11.6%
same,inhibition,[10]; at 0.5 µM,16.3% (inactive) and -6.23% (inactive)
same,inhibition,"[10]; measured here: inhibition with BGB combination, at 0.05 µM",-2.12% and -33.8%
same,inhibition,"[10]; measured here: inhibition with cisplatin combination, at 0.05 µM",36.9% and -21.3%
same,inhibition,[11]; at 0.5 µM,6.19% (inactive) and -21.5% (inactive)
same,inhibition,[11]; [33],9.72% and -11.9%
same,inhibition,[11]; [34],14.1% and -81.5%
same,inhibition,[12]; at 0.5 µM,10.4% (inactive) and -39.6% (inactive)
same,inhibition,"[12]; measured here: BGB combination, at 0.5 µM",7.3% and -43.2%
same,inhibition,"[12]; measured here: BGB combination, at 5 µM",8.01% and -19.5%
same,inhibition,"[12]; measured here: cisplatin combination, at 0.5 µM",12.2% and -58.5%
same,inhibition,"[12]; measured here: cisplatin combination, at 5 µM",2.73% and -39.8%
same,inhibition,"[13]; BGB combination, concentration series, at 5 µM",8.48% and -29.5%
same,inhibition,[13]; at 0.5 µM,10.7% (inactive) and -14.6% (inactive)
same,inhibition,"[13]; cisplatin combination, concentration series, at 5 µM",-14.1% and -9.02%
same,inhibition,[14],8.08% (inactive) and -8.91% (inactive)
same,inhibition,[14]; measured here: combo with BGB IC20,10.4% and -14.8%
same,inhibition,[14]; measured here: combo with cisplatin IC20,12.5% and -5.12%
same,inhibition,[15]; at 0.5 µM,5.91% (inactive) and -28.7% (inactive)
same,inhibition,"[15]; cisplatin combination, at 0.5 µM",-2.3% and -6.58%
same,inhibition,"[15]; cisplatin combination, at 5 µM",-4.68% and -1.56%
same,inhibition,"[15]; measured here: BGB IC40 combination 0.05 uM, at 0.05 µM",39.8% and -13.1%
same,inhibition,"[15]; single agent, at 5 µM",-4.18% and -25.9%
same,inhibition,[16]; at 0.5 µM,11% (inactive) and -17.5% (inactive)
same,inhibition,"[16]; cisplatin combo, at 5 µM",10.7% and -4.43%
same,inhibition,"[16]; measured here: BGB IC40 combination, at 0.05 µM",15.8% and -34.3%
same,inhibition,[16]; [33],22.8% and -4.28%
same,inhibition,"[16]; single agent, at 5 µM",-1.69% and -19.5%
same,inhibition,[17]; at 0.5 µM,11.7% (inactive) and -2.83% (inactive)
same,inhibition,[17]; [30],-2.36% and -19.1%
same,inhibition,[17]; [31],17.5% and 3.15%
same,inhibition,"[17]; single agent, at 0.05 µM",32.6% and -48.2%
same,inhibition,"[17]; single agent, at 5 µM",-21.6% and -1.48%
Nc1ncn(C2OC(CO)C(O)C2O)c(=O)n1 (centres undefined),fold change,[1]; [18],0.707 (inactive)
same,fold change,[1]; [19],0.203
same,cell count,[1]; [20],2140
same,cell count,[1]; [21],3020
same,z-score,[2]; [22],-0.256 (inactive)
same,z-score,[2]; [23],0.025
same,inhibition,[3]; [24],-5.82% (inactive)
same,inhibition,[3]; [25],12.2%
same,inhibition,[3]; [26],6.88%
same,inhibition,[3]; [27],-0.515%
same,inhibition,[3]; [28],-8.35%
same,inhibition,[3]; [29],15.6%
same,inhibition,"[4]; BGB combo, at 5 µM",35.3%
same,inhibition,[4]; at 0.5 µM,3.8% (inactive)
same,inhibition,"[4]; cisplatin combo, at 5 µM",38.5%
same,inhibition,[4]; [30],-3.13%
same,inhibition,[4]; [31],6.68%
same,inhibition,"[4]; single agent, at 5 µM",47.8%
same,inhibition,"[5]; BGB IC20 combo, at 0.005 µM",3.99%
same,inhibition,"[5]; BGB IC40 combo, at 0.005 µM",-4.47%
same,inhibition,"[5]; BGB IC40 combo, at 0.05 µM",64.1%
same,inhibition,[5]; at 0.5 µM,-14.1% (inactive)
same,inhibition,"[5]; cisplatin combo, at 0.05 µM",62.8%
same,inhibition,"[5]; cisplatin combo, at 0.5 µM",-8.65%
same,inhibition,"[5]; cisplatin combo, at 5 µM",-9.29%
same,inhibition,[5]; [32],-4.38%
same,inhibition,[6]; at 0.5 µM,1.69% (inactive)
same,inhibition,[6]; [27],-18.7%
same,inhibition,[6]; [33],-16%
same,inhibition,[6]; [34],-12%
